High-throughput results from PubChem BioAssay.
An excerpt weighted towards active compounds, which were near 0.98% of everything screened.
Yp Topo-I inh: Yersinia pestis topoisomerase I inhibitors, primary screen, biochemical, cleavage product accumulation, plate reader, single point | AID 504884, 2011 | actives 0.064% (n = 360,000) | DNA topoisomerase I (Yersinia pestis CO92) | Y. pestis Topo-I cleavage product accumulation | activity, % at 10 µM; in the data active = activity above about 50%, passing the limit was not always enough; inconclusive = no clear call, values can overlap the other calls
Rv3671c inh: Rv3671c serine protease inhibitors, primary screen, biochemical, fluorescence polarization, M. tuberculosis H37Rv; P9WHR9; inhibition, % at 5.96 µM; actives 0.048% (n = 320,000); in the data active = inhibition above about 38%;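 also: extracellular domain of Rv3671c used as enzyme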
Mtb betalactam: beta-lactam sensitization of Mtb H37Rv, H37Rv. M. tuberculosis H37Rv growth with meropenem, percent inhibition. inhibition, % at 25 µM. actives 0.27% (n = 330,000). AID 434955, 2010; call rule not given here;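 also: growth measured after seven days incubation then overnight dye step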
FadD28 FP inh: inhibitors of FadD28 bisubstrate probe binding, primary screen, biochemical, fluorescence polarization, single point. Mycobacterium tuberculosis FadD28 fatty-acid-AMP ligase. inhibition, % at 12.5 µM. actives 0.22% (n = 360,000); in the data active = inhibition above about 8.5%, passing the limit was not always enough; inconclusive = no clear call, values can overlap the other calls
UGM FP inh: M. tuberculosis UGM enzyme inhibitors, primary screen, biochemical, fluorescence polarization, single point; AID 504406, 2011; purified UGM, fluorescence polarization probe displacement; inhibition, % at 10 µM; actives 0.06% (n = 320,000); UDP-galactopyranose mutase (Mycobacterium tuberculosis (strain ATCC 25618 / H37Rv)), …; in the data active = inhibition above about 10%, passing the limit was not always enough; inconclusive = no clear call, values can overlap the other calls
Target sequence (P9WIQ1 whole entry, looked up): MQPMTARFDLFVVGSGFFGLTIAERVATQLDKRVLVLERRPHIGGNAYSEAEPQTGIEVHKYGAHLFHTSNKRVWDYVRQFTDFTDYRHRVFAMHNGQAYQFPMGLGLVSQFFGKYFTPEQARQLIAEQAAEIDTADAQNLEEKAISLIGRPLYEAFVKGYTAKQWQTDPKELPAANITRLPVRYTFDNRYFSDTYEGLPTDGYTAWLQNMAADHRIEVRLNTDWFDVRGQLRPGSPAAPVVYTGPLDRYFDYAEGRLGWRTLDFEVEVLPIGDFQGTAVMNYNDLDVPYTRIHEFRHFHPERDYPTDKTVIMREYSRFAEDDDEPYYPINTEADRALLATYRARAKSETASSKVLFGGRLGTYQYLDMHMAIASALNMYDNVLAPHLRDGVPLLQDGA
PfHsp40 yeast: rescue of yeast from PfHsp40 toxicity, primary screen, S. cerevisiae, ATP luminescence; AID 504582, 2011; actives 0.68% (n = 340,000); S. cerevisiae expressing PfHsp40, growth rescue; growth rescue, % at 12.5 µM; in the data active = growth rescue above about 28%, passing the limit was not always enough; inconclusive = no clear call, values can overlap the other calls;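 also: yeast W303a lacking pdr1 and pdr3 grown in galactose medium; growth measured after three days at 30 °C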
Numbers stand for hits; 0 = inactive; ? = inconclusive; - = no result shown.

SMILES | Yp Topo-I inh | Rv3671c inh | Mtb betalactam | FadD28 FP inh | UGM FP inh | PfHsp40 yeast
Cc1ccccc1C1CC(=O)Oc2cc(O)ccc21 (configuration not stated) | 0 | - | - | 13 | - | 0
Cc1ccc(NC(=O)C2C(c3ccccc3)C=CC(c3ccccc3)C2C(=O)O)cc1 (configuration not stated) | 0 | 0 | 0 | 0 | 0 | 172
Cc1ccc(-c2c(C#N)c(N)n(-c3ccccc3C)c(=O)c2C#N)cc1 | 0 | - | - | 0 | - | -
N#C/C(=N\Nc1ccc(S(=O)(=O)N2CCc3ccccc32)cc1)C(N)=S | 0 | 0 | 0 | 46 | 0 | 0
Cc1ccc(OCCC(=O)OCC(=O)Nc2cc(S(=O)(=O)N(C)C)ccc2C)cc1 | 0 | 0 | 0 | 0 | 0 | 32
Clc1ccc(CSc2ncn(-c3ccccc3)n2)cc1 | 0 | 0 | 0 | 0 | 0 | 0
COc1cccc(-c2cnc(C(O)c3c(C)cccc3C)[nH]2)c1 (configuration not stated) | 0 | - | - | 0 | - | -
O=C(COC(=O)c1ccc([N+](=O)[O-])o1)Nc1ccc(Br)cc1F | 0 | 0 | 0 | 0 | 0 | ?
O=C(Nc1ccc(Nc2ccccc2)cc1)C(Cl)(Cl)Cl | 0 | 0 | 0 | 0 | 0 | 33
COc1ccc(Cl)cc1-c1noc([C@@H]2O[C@H](CO)[C@H](O)[C@H](O)[C@H]2O)n1 | 0 | - | - | 0 | - | -
CC(C)CCn1c(COc2ccccc2)n[nH]c1=S | 0 | 0 | 0 | 0 | 0 | 0
Cc1ccc([N+](=O)[O-])cc1-c1ccc(/C=C(\C#N)c2[nH]nc(N)c2C#N)o1 | 0 | 0 | 0 | 9.4 | 0 | 0
Cn1nnnc1Sc1ncnc2scc(-c3cccs3)c12 | 0 | 0 | 0 | 0 | 0 | 0
CC(=O)Nc1cccc(N2C(=O)CC(N3CCC(C(=O)N4CCCCC4)CC3)C2=O)c1 (configuration not stated) | 0 | 0 | 0 | 0 | 0 | 0
Cc1c(N=Cc2cc(Br)cc(Br)c2O)cccc1C(=O)O | 0 | 0 | 0 | 0 | 0 | 58.9
COc1cc(NC(=O)CSc2ccc(-c3ccccn3)nn2)cc(OC)c1 | 0 | 0 | 0 | 0 | 0 | 221
CCc1nc2c(OCc3ccc(F)c(F)c3)cccn2c1N(C)C(=O)c1ccc(OC)cc1 | 0 | - | - | 0 | - | -
N#CCCN(Cc1ccccc1)C(C(=O)NC1CCCCC1)c1ccnc2ccccc12 (configuration not stated) | - | - | - | 0 | - | -
Cc1ccc(NC(=O)CN(C)C(=O)c2cccnc2Nc2cccc(C(F)(F)F)c2)cc1 | 0 | 0 | 0 | 0 | 0 | 567
COc1ccc(C)cc1NC(=O)CSc1ccc(-c2ccccn2)nn1 | 0 | 0 | 0 | 0 | 0 | 0
O=C(C[n+]1cc(Br)cc2ccccc21)c1ccccc1 | 0 | 0 | 0 | 0 | 0 | 49
CCc1c(O)nc(SCC(=O)Nc2nc3ccccc3s2)n(C2CCCCC2)c1=O | 0 | 0 | 0 | 12 | 0 | 0
O=C(/C=C/c1ccco1)NC(=S)Nc1ccccc1N1CCOCC1 | 0 | 0 | 0 | 0 | 0 | 0
O=C(C(=O)c1cc(Br)ccc1O)c1cc(Br)ccc1O | 0 | - | - | 0 | - | 112
CCc1cccc2c(C(=O)COC(=O)c3ccc([N+](=O)[O-])s3)c[nH]c12 | 0 | 0 | 0 | 33 | 0 | 37
SMILES | Yp Topo-I inh | Rv3671c inh | Mtb betalactam | FadD28 FP inh | UGM FP inh | PfHsp40 yeast
CCCc1nc2c(=O)n(C)c(=O)nc-2n(C)n1 | 0 | - | - | 0 | - | 125
COc1ccc(/C=N/NC(=O)c2nc(-c3ccccc3)n(-c3ccccc3)n2)c(O)c1 | 0 | 0 | 0 | 0 | 0 | 71.5
CCCCCCCCCC[n+]1cccc2c3ccccc3ccc21 | 0 | - | - | 0 | - | 133.2
O=C(Nc1ccc(N2CCOCC2)cc1)c1ccc([N+](=O)[O-])o1 | 0 | 0 | 0 | 0 | 0 | 0
CC(=O)N=c1c(C#N)cc2c(=O)n3ccccc3nc2n1CCCOC(C)C | 0 | 0 | 0 | 0 | 0 | -
Cc1ccc(CSc2ncnc3onc(C)c23)cc1 | 0 | 0 | 0 | 0 | 0 | 70
S=C(NCc1ccco1)Nc1ccc(Cl)c(Cl)c1 | 0 | 0 | 0 | 0 | 0 | 36
O=C(COC(=O)c1ccc([N+](=O)[O-])o1)Nc1ccc(N2CCOCC2)cc1 | 0 | 0 | 0 | 0 | 0 | 94.8
